A selection: hits, their analogues and other compounds. The true share with any hit is near 3.2%.
A549 tox – Nrf2 qHTS screen for inhibitors: counterscreen for cytotoxicity; A549 ARE-Fluc cells, CellTiter-Fluor viability, 18-24 h; Potency, µM (titrated, usually from 46 µM), for inactives: at the highest dose activity change, negative = cytotoxicity, actives largely listed as inhibitors; hit rate 0.16% among 390,000; AID 504648, 2011; also: potency is read from the fitted curve at half-maximal effect; % is scaled to controls: 0 for no effect and ±100 for the full control effect
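A549 ARE-Fluc cells in 5% FBS OPTI-MEM, 5000 cells/well, rested 2 h then exposed to compounds in concentration-response for 18-24 h at 37 °C. Viability by CellTiter-Fluor fluorescence (Ex 405/Em 525) after 30 min; luciferase luminescence (BugLite, 15 min, RT) read afterwards.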
BRCA1 expr act – qHTS Assay to Identify Small Molecule Activators of BRCA1 Expression; MCF7-BRCA1-FFLuc reporter, luminescence, 48 h; response scale: scaled: vehicle 0%, 10 µM genistein 100%; Potency, µM (top dose mostly 46.1 µM), for inactives: at the highest dose activation, most hits filed as activators; hit rate 1.1% among 380,000; AID 624202, 2012; also: potency is read from the fitted curve at half-maximal effect; nearly all actives have a fitted effect of over 80% in size
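48 h compound treatment of MCF7-BRCA1-FFLuc cells (phenol-red free MEM, 37 °C), then 15 min with luciferase substrate and luminescence imaging.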
IL2 activator – qHTS of IL-2 Activators; IL-2 activation reporter assay, cell-based qHTS; stimulated with anti-CD3/CD4/CD28 beads; in transgenic mouse T cells; hit rate 0.065% among 360,000; activation, % (series mostly up to about 46 µM); in the data active = activation above about 50%; inconclusive = mostly about 30% to 49%; also: 0% is about no effect
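Screening format: compound pinned onto unstimulated transgenic mouse T cells, 60 min incubation, then anti-CD3/anti-CD4/anti-CD28 bead stimulation for 18 hours at 37 degrees C, followed by EGFP and DsRed detection.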
Nrf2 inh – Nrf2 qHTS screen for inhibitors; A549 ARE-Fluc reporter, luciferase luminescence, 18-24 h; Potency, µM (titrated, usually from 46 µM), for inactives: at the highest dose activity change, negative = inhibition, most hits filed as inhibitors; hit rate 2.1% among 360,000; also: potency is read from the fitted curve at half-maximal effect; % is scaled to controls: 0 for no effect and ±100 for the full control effect; nearly all actives have a fitted effect of over 60% in size
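A549 ARE_Fluc cells (5000/well, 5% FBS OPTI-MEM) pre-incubated 2 h, then treated with compounds 18-24 h at 37C/5% CO2 in concentration-response. CellTiter-Fluor viability read first; BugLite luciferase luminescence after 15 min at room temperature gives Nrf2 activity.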
p53 reactivator – qHTS assay for re-activators of p53 using a Luc reporter; AID 504706, 2011; H1299 p53-A138V BP100-luciferase reporter, luminescence, 24 h; Potency, µM (highest dose often 92.2 µM), without a hit: at the top dose activity change, positive = activation, hits mostly activators; hit rate 0.063% among 320,000; also: potency is read from the fitted curve at half-maximal effect; % of control where 0% means no effect; nearly all actives have a fitted effect of over 45% in size
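H1299 (p53-null), stable ts p53-A138V + BP100-Luc; 1000 cells/well, Opti-MEM/10% FBS; cpd 4 pt, 1:5; 24 h, 37 deg C, 5% CO2; detection reagent 10 min RT; luminescence.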
Nrf2 activator – qHTS of Nrf2 Activators; hit rate 0.31% among 410,000; AREc32 ARE-luciferase reporter (MCF7-derived line), luminescence, 24 h; Potency, µM (titrated, usually from 46.1 µM), for inactives: at the highest dose activation, hits mostly activators; AID 624171, 2012; also: potency is read from the fitted curve at half-maximal effect; % of control where 0% means no effect; nearly all actives have a fitted effect of over 65% in size
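Each well held 1000 AREc32 cells, which were incubated with compound for 24 hr at 37 deg C after overnight attachment, and ARE reporter activity was quantified by firefly luciferase luminescence.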
Active calls of the source: *; ? = inconclusive; · = not tested or not shown; [ ] = remark or other dose. Unless noted, calls follow the shape of the dose curve; as a rule, active = well fitted curve in the direction sought with a large enough effect; inconclusive = small, poorly fitted or top-dose-only effect, or another doubt; inactive = no such curve, though single readings can be large; an effect the other way counts as inactive or inconclusive.

SMILES	A549 tox	BRCA1 expr act	IL2 activator	Nrf2 inh	p53 reactivator	Nrf2 activator
Cc1c([S+](=O)([O-])N2CCN([S+](=O)([O-])c3c(F)cccc3F)CC2)sc2ccc(Cl)cc12	-1%	·	·	14%	·	·
COCCN(C(=O)c1ccco1)c1nc(-c2ccccc2)cs1	0%	-7%	-1	?	·	10µM*
c1csc(-c2nc3ccccc3s2)c1	1%	7.9µM*	0	?	25%	?
O=C(NCc1ccc(F)cc1)c1c2c(nc3ccccc13)CCC2	-1%	14µM*	0	?	1%	2%
O=C(Nc1nnc(CSCc2ccc(F)cc2)s1)c1cccc([N+](=O)[O-])c1	?	-38%	-1	18µM*	-2%	4%
CN(C(=O)c1cccc(NC(=O)Cc2ccc(NC(=O)C3CCCN(C(=O)CCc4ccccc4)C3)cc2)c1)C1CCCCC1 (stereo unspecified)	-12%	-57%	0	10µM*	·	5%
O/C(=C\c1nc2ccccc2[nH]1)c1cccs1	0%	13µM*	1	?	?	15%
O=[N+]([O-])c1ccc(-c2ccc(/C=N/O)o2)cc1	-5%	8.9µM*	-3	?	13%	6%
COc1ccc(S(=O)(=O)Nc2ccc(Oc3ncccn3)c(Cl)c2)cc1	-3%	-4%	1	?	-5%	0%
O=c1c2ccccc2nc(/C=C/c2ccc([N+](=O)[O-])o2)n1CCCO	23µM*	-70%	-2	21µM*	-10%	-1%
Cn1nnnc1Sc1ncnc2scc(-c3ccc(F)cc3)c12	?	-96%	-1	23µM*	-22%	?
Nc1cccc(C(=O)OCC(=O)c2ccccc2)c1	1%	7.9µM*	1	?	?	0%
Cc1ccc(C)c(CN2C(=O)c3ccccc3S(=O)c3ccc(C(=O)N(C)Cc4ccccc4)cc32)c1 (stereo unspecified)	-26%	-23%	·	21µM*	·	0%
COCC(=O)Nc1nc2ccc(C)cc2s1	0%	7%	-1	?	?	-1%
CC1CCCCN1C(=O)c1cc(-c2ccc(Cl)c(Cl)c2)on1 (stereo unspecified)	13%	5.6µM*	0	?	?	0%
O=C(NCC1CCCO1)c1cc(-c2ccccc2F)no1 (stereo unspecified)	1%	13µM*	1	?	?	?
COc1ccc(C(=O)O/N=C(\N)c2ccncc2)cc1OC	4%	32%	0	9%	?	3%
CCC(=O)N1c2ccccc2CC1C(=O)NCCc1cc(OC)c(OC)c(OC)c1 (stereo unspecified)	8%	·	·	·	·	1%
CC(C)CCNC(=O)C(=O)Nc1ccccc1	0%	8.9µM*	0	?	25%	0%
Cc1ccc(CNC(=O)C(=O)NCC2OCCN2S(=O)(=O)c2ccc(Br)cc2)cc1 (stereo unspecified)	-4%	-57%	-5	16µM*	9%	5%
N=c1c2ccccc2nnn1-c1ccccc1[N+](=O)[O-]	4%	-27%	0	0%	·	14µM*
COc1ccc(-c2nn(-c3ccccc3)cc2C(=O)O)cc1	0%	1%	-1	-10%	1%	0%
CCN(CC)S(=O)(=O)c1ccc2c(c1)N(CC(=O)N1CCN(c3cccc(C)c3C)CC1)C(=O)CO2	-20%	·	·	·	·	4%
CCC1=C(c2ccc(C)cc2)S(=O)(=O)N=C1N1CCC(C(=O)NCCc2ccc(Cl)cc2)CC1	-23%	·	·	?	·	-1%
CN(C)CCN1CC(O)=C(c2nc3ccccc3s2)C1=N	3%	-19%	-1	-2%	3%	3%
SMILES	A549 tox	BRCA1 expr act	IL2 activator	Nrf2 inh	p53 reactivator	Nrf2 activator
Cc1cc(C(=O)COC(=O)c2ccc([N+](=O)[O-])o2)c(C)n1CC1CCCO1 (stereo unspecified)	-2%	48%	1	?	4%	16µM*
COc1ccc(S(=O)(=O)N(CC(=O)NCc2ccccn2)c2ccc(Cl)cc2)cc1	3%	4%	1	0%	0%	2%
Cc1snc2sc(C(=O)c3ccc(F)cc3)c(N)c12	0%	10µM*	6	8%	23%	13%
O=C(COc1ccc(C(=S)N2CCCC2)cc1)Nc1ccccc1C(F)(F)F	?	-66%	-1	23µM*	-12%	3%
O=C(Cn1cnc2nc3c(cc2c1=O)CCCC3)Nc1ccc(F)cc1Cl	1%	·	·	·	·	1%
Cc1ccccc1C(=O)Nc1ccccc1OCc1cc(=O)n2ccccc2n1	-17%	·	·	·	·	0%
CCOC(=O)c1sc(=NC(=O)COc2ccccc2)n(C)c1C	1%	55%	2	2%	20%	2%
CC1(c2ccccc2)CC(C)(C)N2C(=O)C3(C(C#N)=C(N)Oc4cc(O)ccc43)c3cccc1c32 (stereo unspecified)	?	-61%	-1	21µM*	-4%	0%
Cc1ccc(CNC(=O)CSc2nc3n[nH]c(C)c3c(=N)n2-c2cccc(C)c2)cc1	?	-51%	1	15µM*	-3%	3%
Cc1occc1C(=O)N/N=C/C=C/c1ccc(N(C)C)cc1	-2%	?	3	?	17%	0%
CC(C)C(=O)Nc1cccc(-c2cnc3ccccc3n2)c1	-6%	11µM*	1	18%	6%	2%
O=C(COc1ccccc1)N1CCN(c2nnc(-c3ccccc3)c3ccccc23)CC1	?	-43%	-3	21µM*	-3%	4%
CCOc1cccc(C(=O)N(Cc2ccc(F)cc2)Cc2ccco2)c1	-11%	·	·	?	·	7%
S=C(NCc1ccccn1)Nc1ccc(Br)cc1Cl	-1%	11µM*	3	?	1%	4%
CCCOC(=O)c1cccc(NC(=O)COc2ccc([N+](=O)[O-])cc2)c1	-24%	1%	-1	?	6%	1%
O=C(Nc1ccc(C(=O)OCc2cc(=O)n3nc(C4CC4)sc3n2)cc1)c1ccccc1	0%	·	·	·	·	3%
Cc1ccc(-n2ncc3c(NCc4ccccn4)ncnc32)c(C)c1	4%	4%	-2	-12%	-2%	0%
